Measured values reported in PubChem BioAssay (NCI).
The panel holds about 83,000 compounds, 20% with a hit somewhere; the sample as a whole holds those more often.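 A percent growth of 40 corresponds to 60% growth inhibition; 0 means no net growth; -100 means all cells died. Active threshold: below 10.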 Unmarked numbers belong to inactive results. Active and inactive are the calls of the source.

System: T-47D breast
Test: NCI-60 one-dose screen, 48 h (100 = growth as untreated, 0 = no growth, -100 = all killed)
Settings: 10 µM
Experimental: Growth inhibition of the T-47D human tumor cell line is measured as a screen for anti-cancer activity. Cells are grown in 96 well plates and exposed to the test compound for 48 hours. Compounds are tested at a single concentration, which is 10^-5 M for most compounds. The reported endpoint is percent growth (GI% or GIPRCNT), where numbers from 0 - 100% represent growth inhibition, and numbers from -100% - 0 represent cell death. For example, a value of 40 represents 60% growth inhibition. A value of 0 means no net growth occurred over the course of the experiment. A value of -40 indicates 40% of cells at the beginning of the experiment died by the end of the experiment. A value of -100 means all cells are dead at the end of the experiment.
NCI-60 Human Tumor Cell Lines Screen was performed using the standard one-dose NCI protocol, which is described in more detail at https://dtp.cancer.gov/discovery_development/nci-60/default.htm.
Compounds with GIPRCNT values below 10 were considered active. Activity score was based on GIPRCNT using the following formula: […]
Score is 0 for GIPRCNT values of 100 or above, 50 for GIPRCNT values of 0, and 100 for GIPRCNT values of -100.

For `COc1cc(C(=O)/C=C/c2cc(-c3cc(OC)c(OC)c(OC)c3)n[nH]2)cc(OC)c1OC`, the growth was -26.1% (active).
For `Clc1nc(Cl)c2c(ncn2C/C=C\Cn2cnc3c(Cl)nc(Cl)nc32)n1`, the growth was -47% (active).
In the case of `COc1ccccc1CNCCCN1C(=O)c2ccc3c4c(ccc(c24)C1=O)C(=O)N(CCCN)C3=O`, the growth was -42.6% (active).
In the case of `O=C(N/N=C/c1cc2ccccc2c2ccccc12)c1cc(O)c(O)c(O)c1`, the growth was 2.62% (active).
In the case of `CN(C)CCNC(=O)c1cccn2c(=O)c3cc4ccccc4cc3nc12`, the growth was 5.57% (active).
In the case of `CS(=O)(=O)Nc1ccc(Nc2c3ccccc3nc3cc(N)ccc23)cc1`, the growth was -14.5% (active).
In the case of `CCOC(=O)C(=Cc1ccc(Br)cc1)C(=O)OCC`, the growth was -16.7% (active).

Going from `Cn1c(C(N)=O)cc2c1-c1nc(Nc3ccccc3)ncc1CCC2` to `COc1cc2nc(Nc3cccc(NC(C)=O)c3)nc(N)c2cc1OC`, the growth rises from 65.1% to 90.1%.

Going from `COc1cc(-c2cc(C(=O)N3CCN(C(=O)c4ccccc4NCc4cccs4)CC3)nc3cc(-c4ccccc4)nn23)cc(OC)c1OC` to `COc1ccc(-c2ccc3cc(C(=O)Nc4ccc(O)c(C(=O)/C=C/c5cc(OC)c(OC)c(OC)c5)c4)ccc3c2)cc1`, the growth rises from 79.6% to 85.5%.

Going from `Cc1nc2oc3ccccc3c(=O)c2cc1C(=O)NCc1ccccc1` to `O=C(NC(Cc1ccc(O)cc1)C(=O)N=Nc1c(O)[nH]c2ccccc12)c1ccccc1` (stereo not given), the growth rises from 53.9% to 107%.

First: COc1cc(-c2cc(/C=C3\C(=O)Nc4ccccc43)[nH]n2)cc(OC)c1OC
Second: COc1ccc(C2=NN(C(=O)c3ccc(S(C)(=O)=O)cc3)C(c3ccc(OC)c(OC)c3)C2)c(OC)c1 (stereo not given)
The growth of the first is lower: 20.9% for the first, 74.8% for the second.

Compared with `CC(=O)O[C@]1(C)CC[C@H]2[C@H](CNCCc3ccc(Cl)cc3)C(=O)O[C@@H]2C2=C(C)C(=O)C[C@H]21`, `CC(=O)N1C/C(=C/c2ccc(Cl)cc2)C(=O)/C(=C/c2ccc(Cl)cc2)C1` is lower in growth: 92.3% for the first, 30.1% for the second.

Compared with `Fc1ccc(-c2nnc(-c3c(-c4ccc(F)cc4)nc4ccccn34)o2)cc1`, `COc1ccc(-c2nc(-c3nc4cc(Cl)c(Cl)cc4[nH]3)c3ccccn23)cc1` is higher in growth: 62.3% for the first, 66.5% for the second.

Going from `c1ccc(C(NC2CC3CCC2C3)c2ccccc2)cc1` (stereo not given) to `O=C(N/N=C/c1ccccc1)C(Oc1ccccc1)c1ccccc1` (stereo not given), the growth falls from 99.9% to 94.4%.

Compared with `CCOC1(OCC)OC(c2ccccc2)=C(C#N)C(/C=C\c2ccccc2)C1(OCC)OCC` (stereo not given), `CCOC(=O)C1CCc2c(ccc3ccccc23)N1CCC#N` (stereo not given) is higher in growth: 67.5% for the first, 97.5% for the second.

First: N#Cc1cccc(OCc2nc(N)nc(N)c2-c2ccc(Cl)c(Cl)c2)c1
Second: C#Cc1ccc(-n2c(/C=C/c3ccc4ccccc4c3)nc3ncccc3c2=O)cc1
The growth of the first is higher: 71.5% for the first, 42.7% for the second.

Compared with `Cc1c(Cl)cccc1NC(=O)c1sc2nc3c(cc2c1N)C(=O)CCC3`, `O=C(Cc1csc2nc(-c3ccc(Cl)cc3)cn12)N/N=C/c1ccccc1O` is higher in growth: 54.5% for the first, 57.7% for the second.

Compared with `CC/C(C)=C(\C)C(=O)O`, `CCCC(F)C(=O)O` (stereo not given) is lower in growth: 100% for the first, 97.7% for the second.

Compared with `COc1ccc(Oc2nc(NC3CCCC3)nc(Sc3ccc(OC)cc3)n2)cc1`, `COc1ccc(N=C2C(=Nc3ccc(OC)cc3)N(c3ccc(N(C)C)cc3)C(=S)N2c2ccc(OC)cc2)cc1` is higher in growth: 55.9% for the first, 91.1% for the second.

Compared with `CCCN(CCC)CCC(O)c1cc2c(c3ccccc13)CCCC2` (stereo not given), `NC(=O)CC1(c2ccccc2)CCCCC1` is higher in growth: 68.9% for the first, 97.5% for the second.

First: Cc1cc(Cc2cc(C)c(O)c(C)c2)cc(C)c1O
Second: CSc1nn(-c2ccccc2)c2ncnc(Oc3ccc(C)cc3)c12
The growth of the first is lower: 52.8% for the first, 83.4% for the second.

First: CCOCCOCCOCCOCCOCCOCCOCCOCCOCCO (tested in a mixture with another compound)
Second: O=C(CNC(=O)OCc1ccccc1)NCC(=O)Oc1ccc([N+](=O)[O-])cc1
The growth of the first is lower: 16.6% for the first, 103% for the second.

Going from `O=C(CSSCC(=O)c1ccc(Cl)cc1)c1ccc(Cl)cc1` to `C#Cc1ccc(-n2c(/C=C/c3ccc(O)cc3)nc3ncccc3c2=O)cc1`, the growth falls from 74.8% to 67.4%.

In the case of `CC(C)(C#N)Nc1ccccc1`, the growth was 102%.
